Results taken from PubChem BioAssay (NCI).
Several values for one entry are separate records, joined by “and”; a condition that tells them apart may be missing. Identical values can stand only once. The panel holds about 83,000 compounds, 20% with a hit somewhere; the sample as a whole holds those more often.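 Cell lines were cultured in 96-well plates, exposed to a single compound concentration, and assessed for percent growth 48 hours later.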 Activity calls are given as the source filed them. How the source made its calls: active means growth percent below 10; inactive means the rest.

Legend:
Experiment in all cases: NCI-60 one-dose screen, 48 h (100 = growth as untreated, 0 = no growth, -100 = all killed)
Conditions in all cases: 10 µM unless noted
SK-MEL-2 melanoma = system: SK-MEL-2 melanoma
EKVX NSCLC = system: EKVX NSCLC
SN12C renal = system: SN12C renal
ACHN renal = system: ACHN renal
CAKI-1 renal = system: CAKI-1 renal
A498 renal = system: A498 renal
HL-60(TB) leukemia = system: HL-60(TB) leukemia
CCRF-CEM leukemia = system: CCRF-CEM leukemia
MOLT-4 leukemia = system: MOLT-4 leukemia
SR leukemia = system: SR leukemia
RPMI-8226 leukemia = system: RPMI-8226 leukemia
OVCAR-8 ovarian = system: OVCAR-8 ovarian
OVCAR-5 ovarian = system: OVCAR-5 ovarian
OVCAR-4 ovarian = system: OVCAR-4 ovarian
SK-OV-3 ovarian = system: SK-OV-3 ovarian
OVCAR-3 ovarian = system: OVCAR-3 ovarian
HS 578T breast = system: HS 578T breast
UO-31 renal = system: UO-31 renal
TK-10 renal = system: TK-10 renal
IGROV1 ovarian = system: IGROV1 ovarian

Compound | growth (SK-MEL-2 melanoma) | growth (EKVX NSCLC) | growth (SN12C renal) | growth (ACHN renal) | growth (CAKI-1 renal) | growth (A498 renal) | growth (HL-60(TB) leukemia) | growth (CCRF-CEM leukemia) | growth (MOLT-4 leukemia) | growth (SR leukemia) | growth (RPMI-8226 leukemia) | growth (OVCAR-8 ovarian) | growth (OVCAR-5 ovarian) | growth (OVCAR-4 ovarian) | growth (SK-OV-3 ovarian) | growth (OVCAR-3 ovarian) | growth (HS 578T breast) | growth (UO-31 renal) | growth (TK-10 renal) | growth (IGROV1 ovarian)
COC(=O)C1=CO[C@@H](C)[C@@H]2CN3CCc4c([nH]c5cc(OC)ccc45)[C@@H]3C[C@H]12 | 100% (inactive) | 97.5% (inactive) | 87.8% (inactive) | 94.8% (inactive) | 89.8% (inactive) | 68.6% (inactive) | 87.1% (inactive) | 106% (inactive) | 94.8% (inactive) | 92.7% (inactive) | 94.3% (inactive) | 95.9% (inactive) | 95.6% (inactive) | 107% (inactive) | 100% (inactive) | 100% (inactive) | 94.5% (inactive) | – | – | –
C[C@]12CCc3nc(-c4ccc(O)c(O)c4)sc3C1=CC[C@@H]1[C@@H]2CC[C@]2(C)C(=O)CC[C@@H]12 | 104% (inactive) | 95.7% (inactive) | 72.7% (inactive) | 51.3% (inactive) | 39.7% (inactive) | 113% (inactive) | – | 47.5% (inactive) | 45.4% (inactive) | 39.3% (inactive) | 9.9% (active) | – | 112% (inactive) | 67.1% (inactive) | 89.7% (inactive) | 87.5% (inactive) | 66.8% (inactive) | 43% (inactive) | – | –
CC1(C)N=C(N)N=C(N)N1c1ccc(CCC(=O)Nc2ccc(S(=O)(=O)F)cc2)cc1 | 50.4% (inactive) | – | 33.4% (inactive) | 64.5% (inactive) | 28.8% (inactive) | 60.3% (inactive) | 18.8% (inactive) | 18.9% (inactive) | 26.1% (inactive) | 15.7% (inactive) | 34.4% (inactive) | 36.7% (inactive) | 34% (inactive) | 92.8% (inactive) | 67.8% (inactive) | 96.7% (inactive) | – | 82.3% (inactive) | 24.3% (inactive) | –
CCOC(=O)c1c(SC)nc(-c2ccc(Cl)cc2)sc1=N | – | – | – | – | – | – | – | – | – | – | – | – | – | – | – | – | – | – | 6.59% [100 µM] (active) and 15.8% [100 µM] (inactive) | –
N#CC(C#N)=C(C#N)C#N | – | – | 110% (inactive) | 94.8% (inactive) | 125% (inactive) | 110% (inactive) | 107% (inactive) | – | 102% (inactive) | 105% (inactive) | 101% (inactive) | 96% (inactive) | 101% (inactive) | 104% (inactive) | 109% (inactive) | 107% (inactive) | 103% (inactive) | 90.9% (inactive) | – | 108% (inactive)
Nc1ccc(S(=O)(=O)F)cc1 | – | 112% (inactive) | 105% (inactive) | 109% (inactive) | 101% (inactive) | 94.8% (inactive) | 91.9% (inactive) | – | 93.3% (inactive) | 84.7% (inactive) | 98.9% (inactive) | 107% (inactive) | 102% (inactive) | 130% (inactive) | 105% (inactive) | 111% (inactive) | – | 86.3% (inactive) | – | 105% (inactive)
Cc1cc(N)ccc1N | 104% (inactive) | – | 95.7% (inactive) | – | 97.9% (inactive) | 79.2% (inactive) | 100% (inactive) | 69.3% (inactive) | 107% (inactive) | 110% (inactive) | – | 96.1% (inactive) | 96% (inactive) | 104% (inactive) | 99.9% (inactive) | 102% (inactive) | 104% (inactive) | 88.7% (inactive) | – | –
Cc1cc[n+](CCc2ccccc2)cc1 | – | – | 102% (inactive) and 105% (inactive) | 103% (inactive) | 97% (inactive) and 98.7% (inactive) | 83.9% (inactive) and 93.6% (inactive) | 97.8% (inactive) and 95.8% (inactive) | – | 90.4% (inactive) and 101% (inactive) | 101% (inactive) | 115% (inactive) | 95.7% (inactive) and 99.1% (inactive) | 88.3% (inactive) and 116% (inactive) | 90.3% (inactive) and 104% (inactive) | – | 104% (inactive) and 118% (inactive) | 105% (inactive) | 57.8% (inactive) and 85.1% (inactive) | 91.8% (inactive) and 106% (inactive) | 94.7% (inactive) and 82.5% (inactive)
N#CC(N)c1ccccc1 (centres undefined) | 122% (inactive) | – | 104% (inactive) | – | 102% (inactive) | 81.2% (inactive) | 102% (inactive) | – | 108% (inactive) | 101% (inactive) | 99% (inactive) | 106% (inactive) | – | 110% (inactive) | 115% (inactive) | 106% (inactive) | 98.5% (inactive) | 86.3% (inactive) | 109% (inactive) | 115% (inactive)
O=S(=O)(F)c1cccc(Cl)c1C[P+](c1ccccc1)(c1ccccc1)c1ccccc1 | 97.1% (inactive) | – | 102% (inactive) | 97.7% (inactive) | 94.4% (inactive) | 122% (inactive) | 98.9% (inactive) | 86.7% (inactive) | 112% (inactive) | 95.3% (inactive) | 74.1% (inactive) | 84.3% (inactive) | 94.8% (inactive) | 90.2% (inactive) | 89.2% (inactive) | 96.5% (inactive) | – | 88.3% (inactive) | – | 85.4% (inactive)
COc1ccc(N)cc1N | – | 107% (inactive) | 101% (inactive) | 101% (inactive) | 101% (inactive) | 122% (inactive) | 128% (inactive) | 111% (inactive) | 163% (inactive) | – | – | – | 98.5% (inactive) | 97.6% (inactive) | 100% (inactive) | 120% (inactive) | 108% (inactive) | 70.8% (inactive) | 148% (inactive) | –
c1ccc2c(c1)O[As](O[As]1Oc3ccccc3O1)O2 | 5.79% (active) | – | 40.2% (inactive) | – | 16.5% (inactive) | 27.5% (inactive) | -28.3% (active) | – | 19.2% (inactive) | 2.68% (active) | -14.9% (active) | 23.3% (inactive) | 40.6% (inactive) | 40.3% (inactive) | 75.6% (inactive) | 14.2% (inactive) | 38.8% (inactive) | 32.2% (inactive) | 61.6% (inactive) | 6.22% (active)
O=C1CCCCC1CN1CCCCC1 (centres undefined) | – | 104% (inactive) | 99.9% (inactive) | 102% (inactive) | 102% (inactive) | 96.6% (inactive) | 93.4% (inactive) | 98.7% (inactive) | 116% (inactive) | 123% (inactive) | 108% (inactive) | – | 97.1% (inactive) | 119% (inactive) | – | 100% (inactive) | 107% (inactive) | 88.7% (inactive) | – | –
CN(N)/N=N/c1nc[nH]c1[N+](=O)[O-] | – | – | – | – | – | – | – | – | – | – | – | – | – | – | – | – | – | – | 79.1% [100 µM] (inactive) and 9.85% [100 µM] (active) | –
OC[C@@H](O)[C@@H](O)CO | – | – | – | – | – | – | 92.4% (inactive) | – | – | – | – | – | – | – | – | – | – | – | – | –
CCOP(=O)(OCC)C(=O)N(CC)CC | 103% (inactive) | – | 103% (inactive) | 105% (inactive) | 103% (inactive) | 95.4% (inactive) | 91.8% (inactive) | 89.1% (inactive) | 114% (inactive) | 91.2% (inactive) | 89.2% (inactive) | 96.1% (inactive) | 111% (inactive) | 96.5% (inactive) | 104% (inactive) | 109% (inactive) | 101% (inactive) | 104% (inactive) | – | 112% (inactive)
